Several values for one entry are separate records, joined by “and”; a condition that tells them apart may be missing. Equal values may be shown once. Inconclusive results are not listed. A structure can be active in one record and inactive in another. Activity calls are given as the source filed them. How the source made its calls, unless noted: active means hit-call score of the fitted dose curve at least 0.9, where 1 is the maximum; inactive means score below 0.9.
How the values were obtained:
[1] = molecular target: Paired box protein Pax-6 (Homo sapiens) (UniProt P26367); assay: ATG_Pax6_CIS: Attagene CIS-FACTORIAL HepG2 Assay for human Paired Box 6 (PAX6) (AID 2282956); details: HepG2 CIS-FACTORIAL PAX6 reporter transcription, RNA readout; actives raise or lower the signal
Summary of the method: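 Fluorescent RT-PCR products separated by capillary electrophoresis report PAX6-linked promoter mRNA in HepG2 cells 24 h post-dose. Curves fitted bidirectionally, DMSO as negative control.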

[2] = ATG_PXRE_CIS: Attagene CIS-FACTORIAL HepG2 Assay for human Pregnane X Receptor Element (PXRE) (AID 2282957); details: HepG2 Attagene CIS-FACTORIAL PXRE reporter, mRNA; actives raise or lower the signal
Summary of the method: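 Endogenous transcription factor activity in HepG2 was gauged through induction of reporter mRNA driven by a cis-regulating promoter element, sampled 24 h post-treatment. Activity was fitted in both directions against DMSO negative control.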

[3] = ATG_PPRE_CIS: Attagene CIS-FACTORIAL HepG2 Assay for human Peroxisome Proliferator-activated Response Element (PPRE) (AID 2282958); details: HepG2 PPRE cis-element reporter, Attagene transcription factor profiling; actives raise or lower the signal
Summary of the method: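 Read-out: fluorescent reporter mRNA fragments resolved by capillary electrophoresis after RT-PCR. HepG2 cells carried transiently transfected PPRE-driven cis reporter constructs and were dosed for 24 h; gain or loss of signal fitted relative to DMSO.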

[4] = ATG_RORE_CIS: Attagene CIS-FACTORIAL HepG2 Assay for human RAR-related Orphan Receptor Element (RORE) (AID 2282959); details: HepG2 Attagene cis-factorial RORE reporter, mRNA; actives raise or lower the signal
Summary of the method: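 Readout: fluorescent reporter mRNA by RT-PCR plus capillary electrophoresis, 24 h after dosing transfected HepG2 cells. Endogenous transcription factor activity on a cis promoter element is measured. Gain or loss of signal fitted against DMSO.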

[5] = ATG_Sox_CIS: Attagene CIS-FACTORIAL HepG2 Assay for human SRY-box transcription factor (SOX) (AID 2282960); details: HepG2 Attagene cis-factorial SOX reporter, mRNA; actives raise or lower the signal
Summary of the method: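 Read-out: fluorescent RT-PCR products of SOX1-linked reporter transcripts resolved by capillary electrophoresis, fitted bidirectionally against DMSO. Transiently transfected HepG2 cells, 24 h after chemical exposure, endogenous transcription factor activity.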

[6] = ATG_SREBP_CIS: Attagene CIS-FACTORIAL HepG2 Assay for human Sterol Regulatory Element Binding (SREBP) (AID 2282962); details: HepG2 Attagene cis-factorial SREBP reporter, mRNA; actives raise or lower the signal
Summary of the method: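 Endogenous factor activity is measured in HepG2 through multiplexed reporter units under cis-element control. Following a 24 h incubation, reporter transcripts are reverse-transcribed, PCR-amplified and sized by capillary electrophoresis; activity is fitted in both directions relative to DMSO.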

[7] = molecular target: Signal transducer and activator of transcription 3 (Homo sapiens) (UniProt P40763); assay: ATG_STAT3_CIS: Attagene CIS-FACTORIAL HepG2 Assay for human Signal Transducer and Activator of Transcription 3 (STAT3) (AID 2282963); details: HepG2, Attagene cis-factorial STAT3 reporter transcription; actives raise or lower the signal
Summary of the method: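 HepG2, MRTU-transfected, 24 h dosing. RNA → RT → PCR → FAM label → HpaI → CE. Bidirectional fit vs DMSO.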

[8] = ATG_TA_CIS: Attagene CIS-FACTORIAL HepG2 Assay for human TA Basal Promoter (AID 2282964); details: HepG2 Attagene CIS-factorial TA basal promoter reporter; actives raise or lower the signal
Summary of the method: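 Cis-factorial format in HepG2: reporters report endogenous factors, not chimeric Gal4 fusions. After 24 h treatment, reporter transcripts were measured by RT-PCR-capillary electrophoresis fluorescence, analysed bidirectionally versus DMSO.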

[9] = ATG_TCF_b_cat_CIS: Attagene CIS-FACTORIAL HepG2 Assay for human T-Cell-Factor with beta-catenin (TCF/b-cat) (AID 2282965); details: HepG2 TCF/beta-catenin cis-reporter transcription, actives raise or lower the signal
Summary of the method: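 Using capillary electrophoresis as the read-out, labelled reporter cDNA fragments from transiently transfected HepG2 were sized and quantified. Exposure lasted 24 hours; activity in either direction was referenced to DMSO.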

[10] = ATG_TAL_CIS: Attagene CIS-FACTORIAL HepG2 Assay for human TAL Basal Promoter (AID 2282966); details: HepG2 Attagene cis-factorial TAL promoter reporter; actives raise or lower the signal;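 further: background control endpoint measuring basal TAL promoter reporter mRNA not a specific factor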
Summary of the method: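 Endogenous transcription-factor activity is sensed in HepG2 cells through transfected cis-promoter reporter constructs. After 24 h dosing, reporter transcripts are quantified by RT-PCR and capillary electrophoresis. Gain or loss of signal is fitted relative to DMSO.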

[11] = ATG_TGFb_CIS: Attagene CIS-FACTORIAL HepG2 Assay for human Transforming Growth Factor (TGF) (AID 2282967); details: HepG2 Attagene CIS TGFb reporter, mRNA transcription; actives raise or lower the signal
Summary of the method: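 Multiplexed cis-reporter HepG2 system, 24 h treatment; mRNA induction read by fluorescence after RT-PCR and CE; DMSO negative control, bidirectional curve fitting.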

[12] = molecular target: Nuclear receptor subfamily 1 group I member 3 (Homo sapiens) (UniProt Q14994); assay: ATG_CAR_TRANS: Attagene TRANS-FACTORIAL HepG2 Assay for human Constitutive Androstane Receptor (CAR) (AID 2282969; active means hit-call score of the fitted dose curve at least 0.9, where 1 is the maximum;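 further: activators raise reporter mRNA above DMSO so AC50 marks induction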); details: HepG2 Attagene TRANS-FACTORIAL CAR reporter
Summary of the method: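 Steps: transient transfection of HepG2 with multiple GAL4-UAS reporter units; 24 h compound incubation; RNA isolation, RT-PCR, 6-FAM primer extension, HpaI digest; capillary electrophoresis. Gain-of-signal relative to DMSO negative control.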

[13] = molecular target: Estrogen receptor (Homo sapiens) (UniProt P03372); assay: ATG_ERa_TRANS: Attagene TRANS-FACTORIAL HepG2 Assay for human Estrogen Receptor alpha (ERa) (AID 2282970; active means hit-call score of the fitted dose curve at least 0.9, where 1 is the maximum); details: HepG2 Attagene TRANS ERa GAL4 reporter, mRNA
Summary of the method: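 Transfected HepG2 cells carrying GAL4-UAS-driven reporter units were dosed for 24 hours. Total RNA was reverse-transcribed, reporter sequences PCR-amplified, FAM-labelled, HpaI-digested and resolved by capillary electrophoresis. Increases over DMSO control defined activity.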

[14] = molecular target: Steroid hormone receptor ERR1 (Homo sapiens) (UniProt P11474); assay: ATG_ERRa_TRANS: Attagene TRANS-FACTORIAL HepG2 Assay for human Estrogen-Related Receptor alpha (ERRa) (AID 2282971; active means hit-call score of the fitted dose curve at least 0.9, where 1 is the maximum); details: HepG2 Attagene TRANS reporter, ERRa transactivation
Summary of the method: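 HepG2 cells were transiently transfected with multiple GAL4-UAS reporter units, then dosed with compound for 24 h. Total RNA was reverse-transcribed, reporter cDNA PCR-amplified and fluorescently labelled, and fragments resolved by capillary electrophoresis; induction was compared with DMSO.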

[15] = molecular target: X-box-binding protein 1 (Homo sapiens) (UniProt P17861); assay: ATG_Xbp1_CIS: Attagene CIS-FACTORIAL HepG2 Assay for human X-box Binding Protein 1 (XBP1) (AID 2282972); details: HepG2 XBP1 cis-element reporter, Attagene multiplex; actives raise or lower the signal
Summary of the method: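 Multiplexed cis-reporter readout in transfected HepG2 liver cells. Exposure lasted 24 hours. Activity in either direction was fitted against DMSO as negative control and baseline.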

[16] = ATG_M_19_TRANS: Attagene TRANS-FACTORIAL HepG2 Assay for M19 Transcription Factor (Internal Marker) (AID 2282974; active means hit-call score of the fitted dose curve at least 0.9, where 1 is the maximum); details: HepG2 Attagene TRANS-FACTORIAL M19 internal marker reporter
Summary of the method: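 24 h chemical exposure of transiently transfected HepG2 (MRTU library). RNA → oligo(dT) RT → PCR → 6-FAM labelling → HpaI cut → CE fluorescence. Positive-direction fit vs DMSO baseline; background internal-marker readout.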

[17] = molecular target: Transcription factor Sp1 (Homo sapiens) (UniProt P08047); assay: ATG_Sp1_CIS: Attagene CIS-FACTORIAL HepG2 Assay for human Specificity Protein 1 (Sp1) (AID 2282961); details: HepG2 Sp1 cis-reporter transcription, actives raise or lower the signal
Summary of the method: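 Read-out: fluorescence of 6-FAM-labeled, HpaI-digested RT-PCR products separated by capillary electrophoresis. HepG2 cells carried transfected cis-element reporter units and were exposed to chemicals for 24 h; gain or loss of signal fitted relative to DMSO.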

[18] = ATG_Hpa5_TRANS: Attagene TRANS-FACTORIAL HepG2 Assay for human GAL4-Hpa5 Hepatocyte Transcription Factor Basal Promoter (AID 2282975; active means hit-call score of the fitted dose curve at least 0.9, where 1 is the maximum;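 further: hits are increases in reporter mRNA over DMSO baseline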); details: HepG2 Attagene GAL4-Hpa5 transcription reporter
Summary of the method: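 Gain-of-signal versus DMSO is fitted for reporter mRNA quantified by RT-PCR and capillary electrophoresis after 24 h exposure. This endpoint is an internal background marker in transiently transfected HepG2 cells carrying GAL4-UAS reporter units.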

[19] = molecular target: Androgen receptor (Homo sapiens) (UniProt P10275); assay: ATG_AR_TRANS: Attagene TRANS-FACTORIAL HepG2 Assay for human Androgen Receptor (AR) (AID 2282973; active means hit-call score of the fitted dose curve at least 0.9, where 1 is the maximum); details: HepG2 Attagene TRANS-FACTORIAL AR reporter transcription
Summary of the method: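 Transfected HepG2, 24 h treatment, chimeric NR-Gal4 driving GAL4-UAS reporters. mRNA induction by RT-PCR/capillary electrophoresis fluorescence; DMSO as negative control and baseline.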

Measured: AC50

Sequence of Estrogen receptor (Homo sapiens) (P03372 whole entry, looked up, the tested form may be a part): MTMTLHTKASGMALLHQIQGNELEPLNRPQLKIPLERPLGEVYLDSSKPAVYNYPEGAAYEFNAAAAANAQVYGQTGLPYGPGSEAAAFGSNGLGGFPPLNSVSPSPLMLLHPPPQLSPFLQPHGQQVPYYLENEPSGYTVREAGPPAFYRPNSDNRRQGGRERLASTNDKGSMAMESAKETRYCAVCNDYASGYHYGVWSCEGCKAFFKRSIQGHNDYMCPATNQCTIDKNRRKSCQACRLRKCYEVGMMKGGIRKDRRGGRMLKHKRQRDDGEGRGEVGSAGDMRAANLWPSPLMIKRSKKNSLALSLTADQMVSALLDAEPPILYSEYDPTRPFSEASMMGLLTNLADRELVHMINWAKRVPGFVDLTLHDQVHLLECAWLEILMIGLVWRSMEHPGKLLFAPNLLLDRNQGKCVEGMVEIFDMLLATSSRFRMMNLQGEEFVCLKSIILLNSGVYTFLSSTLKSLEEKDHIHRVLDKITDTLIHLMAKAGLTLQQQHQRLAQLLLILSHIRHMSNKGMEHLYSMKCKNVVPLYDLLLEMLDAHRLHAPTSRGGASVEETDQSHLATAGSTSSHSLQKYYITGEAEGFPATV
Sequence of Steroid hormone receptor ERR1 (Homo sapiens) (P11474 whole entry, looked up, the tested form may be a part): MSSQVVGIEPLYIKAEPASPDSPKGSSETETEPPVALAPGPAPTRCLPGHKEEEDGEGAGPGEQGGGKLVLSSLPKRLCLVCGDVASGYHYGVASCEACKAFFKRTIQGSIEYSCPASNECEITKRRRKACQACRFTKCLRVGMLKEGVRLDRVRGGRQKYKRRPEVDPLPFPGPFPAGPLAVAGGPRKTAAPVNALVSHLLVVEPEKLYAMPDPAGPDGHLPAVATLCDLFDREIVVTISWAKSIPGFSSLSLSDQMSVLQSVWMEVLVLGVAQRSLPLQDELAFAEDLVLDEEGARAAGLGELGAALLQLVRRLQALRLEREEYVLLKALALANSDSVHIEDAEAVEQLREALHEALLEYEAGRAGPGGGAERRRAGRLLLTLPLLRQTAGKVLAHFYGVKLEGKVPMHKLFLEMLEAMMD
Sequence of Nuclear receptor subfamily 1 group I member 3 (Homo sapiens) (Q14994 whole entry, looked up, the tested form may be a part): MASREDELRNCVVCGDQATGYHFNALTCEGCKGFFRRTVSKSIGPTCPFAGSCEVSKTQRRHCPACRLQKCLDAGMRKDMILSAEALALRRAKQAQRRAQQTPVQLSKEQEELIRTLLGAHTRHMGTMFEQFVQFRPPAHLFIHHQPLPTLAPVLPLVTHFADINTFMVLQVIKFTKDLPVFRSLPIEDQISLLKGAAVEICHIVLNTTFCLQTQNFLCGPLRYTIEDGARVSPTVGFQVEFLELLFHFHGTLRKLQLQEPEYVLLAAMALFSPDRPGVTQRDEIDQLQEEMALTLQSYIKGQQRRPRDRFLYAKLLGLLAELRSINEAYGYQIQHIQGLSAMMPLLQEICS
Sequence of Signal transducer and activator of transcription 3 (Homo sapiens) (P40763 whole entry, looked up): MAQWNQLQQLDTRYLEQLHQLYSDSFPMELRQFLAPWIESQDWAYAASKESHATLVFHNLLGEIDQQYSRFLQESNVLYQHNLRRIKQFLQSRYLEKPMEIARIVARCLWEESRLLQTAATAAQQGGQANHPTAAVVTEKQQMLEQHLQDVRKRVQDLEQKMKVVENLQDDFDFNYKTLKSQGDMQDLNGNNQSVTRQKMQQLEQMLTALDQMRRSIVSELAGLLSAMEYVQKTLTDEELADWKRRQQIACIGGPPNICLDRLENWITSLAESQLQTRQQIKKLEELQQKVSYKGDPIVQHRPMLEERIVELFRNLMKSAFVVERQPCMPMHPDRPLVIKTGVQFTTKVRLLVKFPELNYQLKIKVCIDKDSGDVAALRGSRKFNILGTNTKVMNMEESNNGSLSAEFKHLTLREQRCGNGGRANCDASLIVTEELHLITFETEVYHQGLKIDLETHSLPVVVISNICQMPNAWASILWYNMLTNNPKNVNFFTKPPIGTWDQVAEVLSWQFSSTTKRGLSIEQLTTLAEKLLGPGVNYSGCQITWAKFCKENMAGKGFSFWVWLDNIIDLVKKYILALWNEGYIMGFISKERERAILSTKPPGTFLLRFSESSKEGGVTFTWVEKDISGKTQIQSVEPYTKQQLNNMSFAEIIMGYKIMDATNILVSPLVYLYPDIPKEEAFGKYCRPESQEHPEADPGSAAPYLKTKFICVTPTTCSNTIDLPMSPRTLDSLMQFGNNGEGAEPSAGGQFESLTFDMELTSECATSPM
Sequence of Transcription factor Sp1 (Homo sapiens) (P08047 whole entry, looked up): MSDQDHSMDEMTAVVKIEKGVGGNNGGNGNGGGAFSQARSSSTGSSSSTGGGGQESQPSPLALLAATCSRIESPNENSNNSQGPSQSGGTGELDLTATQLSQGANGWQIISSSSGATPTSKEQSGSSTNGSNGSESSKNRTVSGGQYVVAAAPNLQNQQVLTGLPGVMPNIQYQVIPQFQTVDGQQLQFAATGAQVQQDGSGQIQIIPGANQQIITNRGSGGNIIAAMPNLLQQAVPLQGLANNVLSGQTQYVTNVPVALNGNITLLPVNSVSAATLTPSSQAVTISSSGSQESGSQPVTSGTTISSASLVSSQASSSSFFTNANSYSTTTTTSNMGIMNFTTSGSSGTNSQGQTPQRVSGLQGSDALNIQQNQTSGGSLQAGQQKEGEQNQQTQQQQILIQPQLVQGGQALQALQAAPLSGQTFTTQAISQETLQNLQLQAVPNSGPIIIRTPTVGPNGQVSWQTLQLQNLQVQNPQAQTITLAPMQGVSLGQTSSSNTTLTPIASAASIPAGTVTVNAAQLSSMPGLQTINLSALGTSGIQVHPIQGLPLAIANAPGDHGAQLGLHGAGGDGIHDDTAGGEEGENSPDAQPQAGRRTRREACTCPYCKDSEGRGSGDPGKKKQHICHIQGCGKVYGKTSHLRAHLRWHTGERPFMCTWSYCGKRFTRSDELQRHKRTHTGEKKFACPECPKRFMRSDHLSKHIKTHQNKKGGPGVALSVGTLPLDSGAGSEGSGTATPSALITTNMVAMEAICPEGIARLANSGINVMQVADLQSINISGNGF
Sequence of Paired box protein Pax-6 (Homo sapiens) (P26367 whole entry, looked up): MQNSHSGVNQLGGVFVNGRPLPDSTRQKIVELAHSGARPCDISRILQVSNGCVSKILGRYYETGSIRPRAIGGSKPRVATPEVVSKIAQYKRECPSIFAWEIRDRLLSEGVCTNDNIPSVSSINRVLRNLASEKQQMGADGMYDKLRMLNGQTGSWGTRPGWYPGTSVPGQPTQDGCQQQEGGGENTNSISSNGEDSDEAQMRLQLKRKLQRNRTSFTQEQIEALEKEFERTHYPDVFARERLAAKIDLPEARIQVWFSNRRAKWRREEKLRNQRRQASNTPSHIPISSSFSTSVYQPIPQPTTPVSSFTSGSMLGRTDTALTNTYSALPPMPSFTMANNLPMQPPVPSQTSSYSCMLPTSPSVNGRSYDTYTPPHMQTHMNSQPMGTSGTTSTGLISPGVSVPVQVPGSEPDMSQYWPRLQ
Sequence of X-box-binding protein 1 (Homo sapiens) (P17861 whole entry, looked up): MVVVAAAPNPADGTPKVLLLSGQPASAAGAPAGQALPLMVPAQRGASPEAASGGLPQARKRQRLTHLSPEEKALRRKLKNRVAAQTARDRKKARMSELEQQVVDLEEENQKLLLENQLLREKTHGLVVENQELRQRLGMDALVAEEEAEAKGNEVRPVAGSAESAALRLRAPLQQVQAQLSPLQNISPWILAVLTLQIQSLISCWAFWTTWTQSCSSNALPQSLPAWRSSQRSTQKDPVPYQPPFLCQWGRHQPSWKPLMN
Sequence of Androgen receptor (Homo sapiens) (P10275 whole entry, looked up, the tested form may be a part): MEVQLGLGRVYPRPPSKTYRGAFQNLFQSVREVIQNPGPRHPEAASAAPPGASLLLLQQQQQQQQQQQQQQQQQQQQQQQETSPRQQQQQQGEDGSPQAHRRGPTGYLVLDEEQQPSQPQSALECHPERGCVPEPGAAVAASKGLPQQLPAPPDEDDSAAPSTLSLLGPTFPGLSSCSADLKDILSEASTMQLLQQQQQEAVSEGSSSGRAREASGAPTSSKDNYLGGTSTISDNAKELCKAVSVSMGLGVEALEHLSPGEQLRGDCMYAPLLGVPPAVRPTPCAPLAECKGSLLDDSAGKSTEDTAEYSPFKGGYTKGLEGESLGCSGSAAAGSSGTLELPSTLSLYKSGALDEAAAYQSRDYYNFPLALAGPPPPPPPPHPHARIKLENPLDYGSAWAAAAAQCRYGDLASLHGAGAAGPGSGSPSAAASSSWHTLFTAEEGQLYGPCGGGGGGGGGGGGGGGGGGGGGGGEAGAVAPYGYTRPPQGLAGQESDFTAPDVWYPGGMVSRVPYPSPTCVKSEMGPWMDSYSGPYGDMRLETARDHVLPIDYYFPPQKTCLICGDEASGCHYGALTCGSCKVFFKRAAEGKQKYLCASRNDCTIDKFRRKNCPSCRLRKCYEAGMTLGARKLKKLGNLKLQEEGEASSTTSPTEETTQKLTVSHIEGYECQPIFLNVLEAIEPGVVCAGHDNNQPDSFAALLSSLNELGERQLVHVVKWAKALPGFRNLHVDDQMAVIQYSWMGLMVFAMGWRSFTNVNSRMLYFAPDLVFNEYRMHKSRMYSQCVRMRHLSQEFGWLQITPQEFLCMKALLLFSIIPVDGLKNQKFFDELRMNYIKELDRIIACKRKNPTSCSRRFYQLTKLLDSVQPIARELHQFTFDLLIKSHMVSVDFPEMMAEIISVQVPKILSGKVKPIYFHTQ

CNC(=O)Oc1ccccc1OC(C)C
not listed: [17] | [18] | [19]
inactive: all other assays above

CC(C)(C)C(O)C(Oc1ccc(Cl)cc1)n1cncn1 (stereo not drawn)
inactive: [1] | [4] | [5] | [17] | [6] | [7] | [8] | [9] | [10] | [11] | [12] | [15] | [16] | [18]
active: [2] 1.27 µM [middle of 6 runs] | [6] 48.7 µM and 23.2 µM and 24 µM

COC(=O)c1ccccc1S(=O)(=O)NC(=O)Nc1nc(C)nc(OC)n1
not listed: [3] | [4] | [12] | [13] | [14] | [17] | [18] | [19]
inactive: all other assays above

O=S1OCC2C(CO1)C1(Cl)C(Cl)=C(Cl)C2(Cl)C1(Cl)Cl (stereo not drawn)
active: [2] 1.47 µM | [13] 2.04 µM
not listed: [3] | [14] | [17] | [18] | [19]
inactive: all other assays above

ClC1C(Cl)C(Cl)C(Cl)C(Cl)C1Cl (stereo not drawn)
inactive: [1] | [3] | [5] | [6] | [7] | [8] | [9] | [10] | [11] | [14] | [15] | [16] | [18]
active: [2] 2.93 µM [middle of 4 runs] | [6] 67.6 µM | [10] 100 µM | [15] 42.6 µM

O=C1c2ccccc2C(=O)N1SC(Cl)(Cl)Cl
active: [2] 15.8 µM
not listed: [14] | [17] | [19]
inactive: all other assays above

CCN(CC)C(=O)SCc1ccc(Cl)cc1
active: [2] 4.49 µM | [4] 19 µM | [13] 32.4 µM
not listed: [3] | [12] | [17] | [19]
inactive: all other assays above

C[C@H]1[C@H](c2ccc(Cl)cc2)SC(=O)N1C(=O)NC1CCCCC1
active: [2] 1.93 µM | [4] 17.5 µM
not listed: [3] | [14] | [16] | [19]
inactive: all other assays above

CCC(C)(C)C(=O)OC1=C(c2ccc(Cl)cc2Cl)C(=O)OC12CCCCC2
not listed: [12] | [13] | [17] | [19]
inactive: all other assays above

Cc1[nH]c(=O)n(C(C)(C)C)c(=O)c1Cl
active: [17] 50 µM | [11] 28.7 µM | [15] 27.4 µM
not listed: [3] | [14]
inactive: all other assays above

CC(C)(C)C(O)/C(=C\c1ccc(Cl)cc1Cl)n1cncn1 (stereo not drawn)
active: [2] 5 µM
not listed: [14] | [17] | [18] | [19]
inactive: all other assays above

[2H]C1([2H])[n+]2ccccc2-c2cccc[n+]2C1([2H])[2H]
active: [2] 18.6 µM | [6] 13.3 µM
not listed: [12] | [13] | [14] | [17] | [18] | [19]
inactive: all other assays above

CN1CSC(=S)N(C)C1
active: [3] 10.3 µM | [15] 50 µM
not listed: [13] | [16] | [17] | [18] | [19]
inactive: all other assays above

O=S(=O)(O)C(F)(F)C(F)(F)C(F)(F)C(F)(F)C(F)(F)C(F)(F)C(F)(F)C(F)(F)F
active: [4] 133 µM | [5] 52.8 µM | [6] 68.7 µM | [8] 55.9 µM | [11] 62.2 µM [middle of 9 runs] | [16] 100 µM
inactive: [1] | [4] | [5] | [6] | [7] | [8] | [9] | [10] | [11] | [14] | [15] | [16] | [18]
